Results: PubChem BioAssay (NCI)
Compounds without any hit were thinned out: in the full panel of roughly 79,000, 15% have a hit. Activity calls are given as the source filed them. No stated cut-off is given here; in the data, active means growth inhibition above about 70%; inactive means the rest.

Tests used:
[1] = NCI Yeast Anticancer Drug Screen. Data for the rad52 strain (AID 147);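 further: 0% = growth of vehicle-treated control cultures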; conditions: S. cerevisiae rad52 mutant growth inhibition, hits give high values
How it was run: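 The repair-mutant yeast strain was incubated with compounds, then growth was read and inhibition derived relative to vehicle.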

[2] = NCI Yeast Anticancer Drug Screen. Data for the wt1 strain (AID 149);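 further: 0% = growth of vehicle-treated wt1 cultures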; conditions: S. cerevisiae wt1 strain (SPY 50644) growth inhibition, hits give high values
How it was run: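 Each compound is tested on wt1 yeast and the loss of growth versus vehicle gives the inhibition value.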

[3] = NCI Yeast Anticancer Drug Screen. Data for the rad50EPP+ strain (AID 151);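 further: 0% = growth of vehicle-treated control cultures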; conditions: S. cerevisiae rad50 mutant strain, hits give high values
How it was run: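 Vehicle-normalised growth inhibition; rad50EPP+ yeast strain, altered in DNA damage repair, compound-treated.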

[4] = NCI Yeast Anticancer Drug Screen. Data for the rad50 strain (AID 155);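 further: 0% = growth of vehicle-only cultures of the same strain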; conditions: S. cerevisiae rad50 strain growth inhibition, hits give high values
How it was run: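 Vehicle-treated cultures provide the reference for the growth inhibition reported for compound-exposed, repair-deficient yeast.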

[5] = NCI Yeast Anticancer Drug Screen. Data for the mec2-1 strain (AID 157); conditions: S. cerevisiae mec2-1 strain, hits give high values
How it was run: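 Mutant yeast (mec2-1) grown with compound; growth inhibition relative to vehicle control reported.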

[6] = NCI Yeast Anticancer Drug Screen. Data for the rad14 strain (AID 159);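 further: 0% = growth of vehicle-treated control cultures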; conditions: S. cerevisiae rad14 strain growth inhibition, hits give high values
How it was run: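 Inhibition of growth is reported for a repair-deficient yeast mutant following compound treatment, calculated relative to cultures that received vehicle.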

[7] = NCI Yeast Anticancer Drug Screen. Data for the sgs1 mgt1 strain (AID 161);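 further: 0% = growth of cultures given vehicle only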; conditions: S. cerevisiae sgs1 mgt1 strain, hits give high values
How it was run: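 Yeast cells carrying a defined DNA-repair defect were exposed to test compounds. Growth inhibition was measured relative to vehicle-treated controls.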

[8] = NCI Yeast Anticancer Drug Screen. Data for the CLN2oe strain (AID 163);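 further: 0% = growth of vehicle-only control cultures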; conditions: S. cerevisiae CLN2oe strain, hits give high values
How it was run: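 Compounds are applied to yeast harbouring a defined cell-cycle control change; reduced growth compared with vehicle-treated controls gives the value.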

[9] = NCI Yeast Anticancer Drug Screen. Data for the cln2 rad14 strain (AID 165);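 further: 0% = growth equal to vehicle treated cultures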; conditions: S. cerevisiae cln2 rad14 strain, hits give high values
How it was run: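 Readout is yeast growth inhibition versus vehicle-treated controls, using a strain with cln2 and rad14 alterations exposed to compound.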

[10] = NCI Yeast Anticancer Drug Screen. Data for the bub3 strain (AID 167); conditions: S. cerevisiae bub3 mutant strain, hits give high values
How it was run: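 Mutant yeast screening strain plus compound; vehicle-treated cultures serve as the 0% inhibition reference.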

[11] = NCI Yeast Anticancer Drug Screen. Data for the wt2 strain (AID 169); conditions: S. cerevisiae wt2 strain growth inhibition, hits give high values
How it was run: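 Against vehicle-treated controls, the growth of yeast exposed to each compound was compared, and the inhibition was recorded.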

[12] = NCI Yeast Anticancer Drug Screen. Data for the sgs1 strain (AID 173);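 further: 0% = growth of vehicle-only control cultures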; conditions: S. cerevisiae sgs1 mutant, hits give high values
How it was run: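 Each compound was added to cultures of the altered yeast strain. Growth was recorded, and inhibition was derived by comparison with vehicle controls.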

[13] = NCI Yeast Anticancer Drug Screen. Data for the mlh1 rad18 strain (AID 175); conditions: S. cerevisiae mlh1 rad18 strain growth inhibition, hits give high values
How it was run: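 Genetically defined yeast (DNA repair-deficient) exposed to compounds; growth inhibition determined relative to vehicle.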

[14] = NCI Yeast Anticancer Drug Screen. Data for the rad18 strain (AID 177); conditions: S. cerevisiae rad18 mutant growth inhibition, hits give high values
How it was run: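 Vehicle-treated cultures served as the baseline for scoring compound-induced growth inhibition in DNA-repair-mutant yeast.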

[15] = NCI Yeast Anticancer Drug Screen. Data for the mlh1 strain (AID 171);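 further: 0% = growth of vehicle-treated control cultures of the same strain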; conditions: S. cerevisiae mlh1 strain growth inhibition, hits give high values
How it was run: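 Measured: yeast growth. Reference: vehicle-treated controls. Organism: strain with a defined alteration affecting DNA damage repair or cell cycle control, treated with compound.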

[16] = at 5.0 µM (retest, dose inferred, filed as 0.5)
[17] = at 50.0 µM (retest, dose inferred, filed as 5.0)

Measured: growth inhibition

N#CSC1CCCCNC1=O (centres undefined)
inactive: [1]; at 1.2 µM 2% | [1]; at 3.7 µM 10% | [1]; at 11.0 µM 32% | [2]; at 1.2 µM -3% | [2]; at 3.7 µM -3% | [2]; at 11.0 µM 9% | [2]; at 33.0 µM 46% | [3]; at 1.2 µM 6% | [3]; at 3.7 µM 18% | [3]; at 11.0 µM 42% | [4]; at 1.2 µM 0% | [4]; at 3.7 µM 3% | [4]; [16] -150% | [4]; at 11.0 µM 36% | [4]; [17] 26% | [4]; at 50.0 µM 54.2% | [5]; at 1.2 µM 4% | [5]; at 3.7 µM 3% | [5]; [16] -47% | [5]; at 11.0 µM 25% | [5]; at 33.0 µM 51% | [5]; [17] 3% | [6]; at 1.2 µM 2% | [6]; at 3.7 µM -4% | [6]; at 11.0 µM 10% | [6]; at 33.0 µM 59% | [7]; [16] -59% | [7]; [17] 35% | [7]; at 50.0 µM 50% | [8]; at 1.2 µM -4% | [8]; at 3.7 µM -4% | [8]; at 11.0 µM 21% | [8]; at 33.0 µM 44% | [9]; [16] -58% | [9]; [17] -13% | [9]; at 50.0 µM 52.5% | [10]; at 1.2 µM -4% | [10]; at 3.7 µM 4% | [10]; [16] -66% | [10]; at 11.0 µM 36% | [10]; at 33.0 µM 60% | [10]; [17] 2% | [11]; at 1.2 µM 0% | [11]; at 3.7 µM -1% | [11]; at 11.0 µM 10% | [11]; at 33.0 µM 49% | [12]; at 1.2 µM 1% | [12]; at 3.7 µM 5% | [12]; at 11.0 µM 57% | [13]; [16] -126% | [13]; [17] 58% | [14]; at 1.2 µM 12% | [14]; at 3.7 µM 33%
active: [1]; at 33.0 µM 83% | [1]; at 100.0 µM 98% | [2]; at 100.0 µM 93% | [3]; at 33.0 µM 70% | [3]; at 100.0 µM 85% | [4]; at 33.0 µM 86% | [4]; at 100.0 µM 98% | [5]; at 50.0 µM 78.3% | [5]; at 100.0 µM 94% | [6]; at 100.0 µM 99% | [8]; at 100.0 µM 96% | [10]; at 50.0 µM 79.7% | [10]; at 100.0 µM 97% | [11]; at 100.0 µM 98% | [12]; at 33.0 µM 89% | [12]; at 100.0 µM 99% | [13]; at 50.0 µM 95.9% | [14]; at 11.0 µM 82% | [14]; at 33.0 µM 94% | [14]; at 100.0 µM 98%

CC1C(C#N)(C#N)C(C#N)=C(N)C1(Cl)[N+](=O)[O-] (centres undefined)
active: [1]; at 100.0 µM 85% | [3]; at 33.0 µM 78% | [3]; at 100.0 µM 85% | [4]; [17] 78% | [4]; at 50.0 µM 77.5% | [4]; at 100.0 µM 76% | [5]; [17] 85% | [5]; at 50.0 µM 77.4% | [5]; at 100.0 µM 81% | [7]; [17] 78% | [7]; at 50.0 µM 76% | [8]; at 100.0 µM 88% | [10]; [17] 86% | [10]; at 50.0 µM 73.8% | [10]; at 100.0 µM 84% | [11]; at 100.0 µM 92% | [12]; at 100.0 µM 90% | [13]; [17] 94% | [14]; at 100.0 µM 87%
inactive: [1]; at 1.2 µM 3% | [1]; at 3.7 µM 33% | [1]; at 11.0 µM 35% | [1]; at 33.0 µM 56% | [2]; at 1.2 µM 10% | [2]; at 3.7 µM 9% | [2]; at 11.0 µM 8% | [2]; at 33.0 µM 22% | [2]; at 100.0 µM 55% | [3]; at 1.2 µM 19% | [3]; at 3.7 µM 37% | [3]; at 11.0 µM 55% | [4]; at 1.2 µM 4% | [4]; at 3.7 µM 26% | [4]; [16] 24% | [4]; at 11.0 µM 29% | [4]; at 33.0 µM 40% | [5]; at 1.2 µM 0% | [5]; at 3.7 µM 30% | [5]; [16] 11% | [5]; at 11.0 µM 32% | [5]; at 33.0 µM 41% | [6]; at 1.2 µM 1% | [6]; at 3.7 µM 8% | [6]; at 11.0 µM 15% | [6]; at 33.0 µM 28% | [6]; at 100.0 µM 67% | [7]; [16] 11% | [8]; at 1.2 µM 19% | [8]; at 3.7 µM 39% | [8]; at 11.0 µM 48% | [8]; at 33.0 µM 53% | [9]; [16] -5% | [9]; [17] 30% | [9]; at 50.0 µM 65.8% | [10]; at 1.2 µM 12% | [10]; at 3.7 µM 12% | [10]; [16] 20% | [10]; at 11.0 µM 20% | [10]; at 33.0 µM 49% | [11]; at 1.2 µM -1% | [11]; at 3.7 µM 7% | [11]; at 11.0 µM 22% | [11]; at 33.0 µM 58% | [12]; at 1.2 µM 28% | [12]; at 3.7 µM 20% | [12]; at 11.0 µM 37% | [12]; at 33.0 µM 61% | [13]; [16] 19% | [13]; at 50.0 µM 48% | [14]; at 1.2 µM 14% | [14]; at 3.7 µM 17% | [14]; at 11.0 µM 34% | [14]; at 33.0 µM 61%

CCOP1(=O)C=C(Sc2ccc([N+](=O)[O-])cc2[N+](=O)[O-])C(C)(C)O1 (centres undefined)
active: [1]; at 100.0 µM 84% | [4]; at 100.0 µM 83% | [5]; at 100.0 µM 87% | [10]; at 100.0 µM 92% | [11]; at 100.0 µM 72% | [15]; at 100.0 µM 83% | [14]; at 100.0 µM 92%
inactive: [1]; at 1.2 µM 2% | [1]; at 3.7 µM 6% | [1]; at 11.0 µM 16% | [1]; at 33.0 µM 39% | [2]; at 1.2 µM 2% | [2]; at 3.7 µM 2% | [2]; at 11.0 µM 6% | [2]; at 33.0 µM 4% | [2]; at 100.0 µM 31% | [3]; at 1.2 µM -4% | [3]; at 3.7 µM -3% | [3]; at 11.0 µM -2% | [3]; at 33.0 µM 13% | [3]; at 100.0 µM 53% | [4]; at 1.2 µM 2% | [4]; at 3.7 µM 9% | [4]; [16] 28% | [4]; at 11.0 µM 16% | [4]; at 33.0 µM 37% | [4]; [17] 40% | [4]; at 50.0 µM 51.4% | [5]; at 1.2 µM 7% | [5]; at 3.7 µM 12% | [5]; [16] 27% | [5]; at 11.0 µM 18% | [5]; at 33.0 µM 41% | [5]; [17] 41% | [5]; at 50.0 µM 8.65% | [6]; at 1.2 µM 1% | [6]; at 3.7 µM 3% | [6]; at 11.0 µM 9% | [6]; at 33.0 µM 20% | [6]; at 100.0 µM 43% | [7]; [16] 23% | [7]; [17] 38% | [7]; at 50.0 µM 33% | [8]; at 1.2 µM 3% | [8]; at 3.7 µM 0% | [8]; at 11.0 µM 1% | [8]; at 33.0 µM 11% | [8]; at 100.0 µM 37% | [9]; [16] 7% | [9]; [17] 44% | [9]; at 50.0 µM 26.1% | [10]; at 1.2 µM 5% | [10]; at 3.7 µM 7% | [10]; [16] 11% | [10]; at 11.0 µM 16% | [10]; at 33.0 µM 40% | [10]; [17] 31% | [10]; at 50.0 µM 1.9% | [11]; at 1.2 µM 4% | [11]; at 3.7 µM 8% | [11]; at 11.0 µM 12% | [11]; at 33.0 µM 25% | [15]; at 1.2 µM 3% | [15]; at 3.7 µM 7% | [15]; at 11.0 µM 14% | [15]; at 33.0 µM 31% | [13]; [16] 25% | [13]; [17] 60% | [13]; at 50.0 µM 42.2% | [14]; at 1.2 µM 0% | [14]; at 3.7 µM 9% | [14]; at 11.0 µM 28% | [14]; at 33.0 µM 66%
